Source: PubChem BioAssay
“And” between values parts separate entries of the source, which are not always exact repeats. Equal entries are not always repeated. Results filed as inconclusive are left out. A structure can be active in one record and inactive in another. The source made the active and inactive calls. Unless noted, how the calls were made is not given here.

How the values were obtained:
[1] = liver-stage malaria parasite load reduction – cell-based, known kinase inhibitor set, luminescence, hepatoma host viability (AID 624392); settings: Plasmodium liver stage in hepatoma cells, luciferase luminescence, concentration not given here; liver cell % of control: measured here: host liver cell viability; parasite % of control: stronger effect = lower value;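 further: infected cells incubated roughly two days before readout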
[2] = altered dexamethasone sensitivity, NF-kB reporter, cell-based, luciferase, IL-1B stimulus (AID 624486); settings: IL-1B + dexamethasone, luminescence; percent of negative control (+Dex): actives lie on both sides, concentration not given here; z-score: measured here: IL-1B alone, no Dex;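 on percent of negative control (+Dex): 100% = mean signal of vehicle control wells on the plate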
[3] = biological target: Cellular tumor antigen p53 (Homo sapiens) (UniProt P04637); test: GFP-p53 level modulators in HPV16+ cells – imaging, known kinase inhibitor set, EGFP/DsRed ratio (AID 1053116); settings: GFP-p53 stability, stronger effect = higher value; EGFP object count: measured here: GFP-p53 positive objects count;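 further: cells exposed to compounds for 24 h at 37 °C before reading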
Cellular tumor antigen p53 (Homo sapiens), sequence (P04637 whole entry, looked up): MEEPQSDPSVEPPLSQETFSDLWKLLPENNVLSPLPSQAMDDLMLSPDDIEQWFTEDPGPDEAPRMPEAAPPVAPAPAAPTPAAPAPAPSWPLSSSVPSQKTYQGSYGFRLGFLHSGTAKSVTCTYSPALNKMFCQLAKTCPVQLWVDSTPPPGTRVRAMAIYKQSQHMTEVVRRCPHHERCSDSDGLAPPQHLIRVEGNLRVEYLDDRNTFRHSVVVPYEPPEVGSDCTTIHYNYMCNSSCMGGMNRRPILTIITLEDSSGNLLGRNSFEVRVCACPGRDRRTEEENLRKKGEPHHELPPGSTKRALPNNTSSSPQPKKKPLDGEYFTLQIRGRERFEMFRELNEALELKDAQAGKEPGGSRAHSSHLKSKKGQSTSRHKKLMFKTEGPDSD

[4] = inducers of IRF3 signaling, differentiated THP-1 – cell-based, PMA-stimulated THP-1, luminescence (AID 1053176); settings: PMA-differentiated THP-1, IRF3 reporter luminescence; stronger effect = higher value
[5] = viability loss with induced miR-34 in A549 – imaging, A549 dox-inducible miR-34, nuclei and caspase counts, primary screen (AID 1347080;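 active means compounds whose cell count with miR-34 switched on is under 0.7 times the count with it off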); settings: A549 miR-34 inducible, Hoechst nuclei count, 48 h
[6] = C. elegans survival during P. aeruginosa infection – whole organism (AID 651566);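 further: tested at 14 µM; sign flipped so higher z means a lower ratio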; settings: C. elegans killed by P. aeruginosa, survival ratio
[7] = pro-inflammatory signaling induction in mouse macrophages – cell-based, murine, luminescence (AID 652131); settings: murine macrophage pro-inflammatory reporter, stronger effect = higher value
[8] = MELAS cybrid and Rieske KO viability enhancers – cell-based, MELAS cybrids, Rieske KO mouse fibroblasts, CellTiter-Glo, primary screen (AID 1508586;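 active means mean z-score across replicates of 1.96 or higher in either the MELAS or the Rieske mutant cell line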;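 further: z relative to plate mean and SD of compound and empty wells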); settings: low glucose
[9] = P. berghei load reduction in hepatocytes – cell-based, HepG2, luciferase luminescence, HepG2 viability, primary screen (AID 624349; in the data active means parasite load remaining mostly below about 12%, no sharp cut-off; inactive means mostly above about 10%;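 further: 100% = mean of DMSO negative control wells on the same plate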); settings: P. berghei liver stage in HepG2, luciferase luminescence, concentration not given here; parasite load remaining: stronger effect = lower value; viability: measured here: HepG2 viability without parasites
[10] = viability loss in pontine glioma line – cell-based, SU-DIPG-XIII, MIPE4.0, CellTiter-Glo, qHTS, dose response (AID 1347061; cut-off not given, nearly all actives have AC50 up to about 37 µM;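 further: cells exposed to compound for 48 hours before readout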); settings: CellTiter-Glo ATP luminescence
[11] = viability loss in pontine glioma line – cell-based, JHH-DIPG-1, MIPE4.0, CellTiter-Glo, qHTS, dose response (AID 1347062; cut-off not given, nearly all actives have AC50 up to about 27 µM;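 on AC50: cells exposed to compound for two days before readout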); settings: JHH-DIPG-1 viability, CellTiter-Glo ATP luminescence
[12] = viability loss in pontine glioma line – cell-based, SU-DIPG-IV, MIPE4.0, CellTiter-Glo, qHTS, dose response (AID 1347063; cut-off not given, nearly all actives have AC50 up to about 30 µM;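 further: compound exposure lasted 48 hours before the viability readout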); settings: CellTiter-Glo ATP luminescence
[13] = viability loss in pontine glioma line – cell-based, SU-DIPG-XXV, MIPE5.0, CellTiter-Glo, qHTS, dose response (AID 1347065; cut-off not given, nearly all actives have AC50 up to about 26 µM;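 further: cells exposed to compound for 48 hours before ATP readout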); settings: CellTiter-Glo ATP luminescence
[14] = growth inhibition of DIPG cells – cell-based, MIPE4.0 library, CellTiter-Glo luminescence, qHTS (AID 1347066; cut-off not given, nearly all actives have AC50 up to about 30 µM;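 further: cells exposed to compound for 48 hours before readout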); settings: SU-DIPG-VI viability, CellTiter-Glo ATP luminescence
[15] = JHH-DIPG-1 glioma cell viability, MIPE5.0 library, CellTiter-Glo luminescence, qHTS (AID 1347067; cut-off not given, nearly all actives have AC50 up to about 26 µM;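 further: cells exposed to compound for 48 hours before readout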); settings: JHH-DIPG-1 glioma viability, CellTiter-Glo ATP luminescence
[16] = growth inhibition of DIPG cells – cell-based, MIPE5.0 library, qHTS (AID 1347068; cut-off not given, nearly all actives have IC50 up to about 30 µM); settings: SU-DIPG-XXV viability
[17] = galactose survival enhancers in mitochondrial complex I cybrids – cell-based, galactose medium, ATP luminescence, primary screen (AID 1645843;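 active means z-score of at least 1.8 in each of two replicates, scored against plate mean and spread of sample wells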;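 further: positive z means more ATP and so rescue of galactose-driven cybrid death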); settings: complex I mutant cybrid cells, 72 h, stronger effect = higher value
[18] = compounds altering HSF1 focus formation in cells – imaging, Selleck Cancer Library (AID 1347162; in the data active means plate-normalised HSF1 focus index below about 0.46); settings: human cells, HSF1 nuclear foci imaging, at 10 µM; SSMD: measured here: HSF1 foci SSMD mean; cell count: measured here: cell number; plate-normalised HSF1 focus index: stronger effect = lower value
[19] = stronger effect = lower value, cell number ratio, induced over uninduced
[20] = measured here: relative caspase fold change +Dox/-Dox
[21] = measured here: total cells with miR-34 induction, stronger effect = lower value
[22] = measured here: total cells without miR-34 induction
[23] = MELAS cybrid survival, CellTiter-Glo 48 h, stronger effect = higher value
[24] = Rieske KO mouse fibroblast survival, CellTiter-Glo 72 h

Cn1cc(C2=C(c3cn(CCCN)c4ccccc34)C(=O)NC2=O)c2ccccc21
liver cell % of control [1]: 148% | parasite % of control [1]: 23.2% (inactive) | percent of negative control (+Dex) [2]: 104% (inactive) | z-score [2]: -0.65 | EGFP object count [3]: 39 | EGFP/DsRed ratio [3]: 0.871 (inactive) | fraction signal [4]: -0.0135 (inactive) | fold change [5, 19]: 1.52 (inactive) | fold change [5, 20]: 0.871 | cell count [5, 21]: 5190 | cell count [5, 22]: 3420

Nc1nonc1-c1nc2cnccc2n1C1CCCCC1
liver cell % of control [1]: 69% | parasite % of control [1]: 61.4% (inactive) | percent of negative control (+Dex) [2]: 29.5% (active) | z-score [2]: -7.08 | z-score [6]: -0.155 (inactive) | z-score [7]: -0.857 (inactive) | EGFP object count [3]: 3.5 | EGFP/DsRed ratio [3]: 0.0658 (inactive) | fraction signal [4]: -0.002 (inactive) | z-score [8, 23]: -0.132 (inactive) | z-score [8, 24]: -0.207

COc1cc2ncn(-c3cc(OCc4ccccc4S(C)(=O)=O)c(C#N)s3)c2cc1OC
parasite load remaining [9]: 28.4% (inactive) | viability [9]: 80.2% | liver cell % of control [1]: 84.7% | parasite % of control [1]: 80.2% (inactive) | percent of negative control (+Dex) [2]: 72.5% (inactive) | z-score [2]: -0.135 | z-score [6]: -0.355 (inactive) | z-score [7]: 8.9 (active) | EGFP object count [3]: 7.5 | EGFP/DsRed ratio [3]: 0.318 (inactive) | fraction signal [4]: 0.0015 (inactive) | outcome [10]: inactive | outcome [11]: inactive | outcome [12]: inactive | outcome [13]: inactive | outcome [14]: inactive | outcome [15]: inactive | outcome [16]: inactive | z-score [8, 23]: 0.713 (inactive) | z-score [8, 24]: -0.131

Cn1cc(C2=C(c3cn(CCCSC(=N)N)c4ccccc34)C(=O)NC2=O)c2ccccc21
parasite load remaining [9]: 30.4% (inactive) | viability [9]: 73.7% | liver cell % of control [1]: 100% | parasite % of control [1]: 330% (inactive) | percent of negative control (+Dex) [2]: 98% (inactive) | z-score [2]: 0.705 | EGFP object count [3]: 1 | EGFP/DsRed ratio [3]: 0.00598 (inactive) | fraction signal [4]: -0.0115 (inactive) | z-score [8, 23]: 3.84 (active) | z-score [8, 24]: -1.11 | z-score [17]: -0.7 (inactive)

Nc1ccc(C#Cc2cncnc2Nc2ccc(OCc3cccc(F)c3)c(Cl)c2)cc1
liver cell % of control [1]: 98% | parasite % of control [1]: 136% (inactive) | percent of negative control (+Dex) [2]: 106% (inactive) | z-score [2]: 0.915 | z-score [6]: -0.52 (inactive) | z-score [7]: -0.735 (inactive) | EGFP object count [3]: 4 | EGFP/DsRed ratio [3]: 0.276 (inactive) | fraction signal [4]: 0.001 (inactive) | z-score [8, 23]: -0.813 (inactive) | z-score [8, 24]: -0.0706

CCn1c(-c2nonc2N)nc2cnc(Oc3cccc(NC(=O)c4ccc(OCCN5CCOCC5)cc4)c3)cc21
liver cell % of control [1]: 80.1% | parasite % of control [1]: 42.7% (inactive) | percent of negative control (+Dex) [2]: 50.5% (inactive) | z-score [2]: -3.25 | z-score [6]: 0.625 (inactive) | z-score [7]: 1.15 (inactive) | EGFP object count [3]: 3 | EGFP/DsRed ratio [3]: 0.0358 (inactive) | fraction signal [4]: 0.007 (inactive) | outcome [14]: inactive | SSMD [18]: 0.629 | cell count [18]: 7080 | plate-normalised HSF1 focus index [18]: 1.04 (inactive) | z-score [8, 23]: -0.727 (inactive) | z-score [8, 24]: 0.152

CCN1CCC(CC(=O)Nc2n[nH]c3nc(-c4cccs4)c(Br)cc23)CC1
liver cell % of control [1]: 76.8% | parasite % of control [1]: 72.5% (inactive) | percent of negative control (+Dex) [2]: 88% (inactive) | z-score [2]: -0.195 | z-score [6]: 0.735 (inactive) | z-score [7]: -0.532 (inactive) | EGFP object count [3]: 8.5 | EGFP/DsRed ratio [3]: 0.138 (inactive) | fraction signal [4]: 0.006 (inactive) | z-score [8, 23]: 0.148 (inactive) | z-score [8, 24]: -0.143

Cn1cc(C2=C(c3c4n(c5ccccc35)CCC(CN)C4)C(=O)NC2=O)c2ccccc21 (stereo unspecified)
liver cell % of control [1]: 84.3% | parasite % of control [1]: 50.7% (inactive) | percent of negative control (+Dex) [2]: 89.5% (inactive) | z-score [2]: -0.37 | EGFP object count [3]: 2 | EGFP/DsRed ratio [3]: 0.0193 (inactive) | fraction signal [4]: -0.001 (inactive) | AC50 [11]: 13.2 µM (active) | AC50 [12]: 18.7 µM (active) | outcome [13]: inactive | AC50 [14]: 23.5 µM (active) | outcome [15]: inactive | outcome [16]: inactive

CN1C(=O)C(c2c[nH]c3ccccc23)=C(c2c[nH]c3ccccc23)C1=O
parasite load remaining [9]: 34.8% (inactive) | viability [9]: 125% | liver cell % of control [1]: 87.4% | parasite % of control [1]: 30.7% (inactive) | percent of negative control (+Dex) [2]: 96.5% (inactive) | z-score [2]: -0.615 | EGFP object count [3]: 3 | EGFP/DsRed ratio [3]: 0.0517 (inactive) | fraction signal [4]: -0.0095 (inactive) | fold change [5, 19]: 0.868 (inactive) | fold change [5, 20]: 1.05 | cell count [5, 21]: 5070 | cell count [5, 22]: 5840

Nc1ncnc2occ(-c3ccc(NC(=O)Nc4cc(C(F)(F)F)ccc4F)cc3)c12
liver cell % of control [1]: 62.2% and 49.5% | parasite % of control [1]: 12.5% (inactive) and 10.2% (inactive) | percent of negative control (+Dex) [2]: 62.5% (inactive) and 72.5% (inactive) | z-score [2]: -4.27 and -2.6 | z-score [6]: -0.79 (inactive) and 0.505 (inactive) | z-score [7]: 0.268 (inactive) and -0.714 (inactive) | EGFP object count [3]: 2 and 1 | EGFP/DsRed ratio [3]: 0.017 (inactive) and 0.0224 (inactive) | fraction signal [4]: -0.0025 (inactive) and -0.0215 (inactive) | z-score [8, 23]: 0.841 (inactive) and 3.25 (active) | z-score [8, 24]: -0.123 and -0.164

Cc1cc(O)cc(C)c1/C=C/c1cncc(C(N)=O)c1
liver cell % of control [1]: 105% | parasite % of control [1]: 146% (inactive) | percent of negative control (+Dex) [2]: 106% (inactive) | z-score [2]: 0.29 | z-score [6]: -0.395 (inactive) | z-score [7]: 0.198 (inactive) | EGFP object count [3]: 4 | EGFP/DsRed ratio [3]: 0.013 (inactive) | fraction signal [4]: -0.001 (inactive) | z-score [8, 23]: -0.353 (inactive) | z-score [8, 24]: -0.218

NC(=O)c1sc(-n2cnc3cc(C(F)(F)F)ccc32)cc1OCc1ccccc1Br
liver cell % of control [1]: 109% | parasite % of control [1]: 113% (inactive) | percent of negative control (+Dex) [2]: 94.5% (inactive) | z-score [2]: 0.595 | z-score [6]: 0.64 (inactive) | z-score [7]: -0.704 (inactive) | EGFP object count [3]: 10.5 | EGFP/DsRed ratio [3]: 0.407 (inactive) | fraction signal [4]: -0.0005 (inactive) | z-score [8, 23]: 0.066 (inactive) | z-score [8, 24]: -0.5

Fc1ccc(-c2ncn(C3CCNCC3)c2-c2ccnc(Oc3ccc(Oc4ccccc4)cc3)n2)cc1
liver cell % of control [1]: 58.8% | parasite % of control [1]: 102% (inactive) | percent of negative control (+Dex) [2]: 99% (inactive) | z-score [2]: 0.615 | z-score [6]: -1.07 (inactive) | z-score [7]: -0.715 (inactive) | EGFP object count [3]: 28.5 | EGFP/DsRed ratio [3]: 0.354 (inactive) | fraction signal [4]: -0.002 (inactive) | z-score [8, 23]: -0.215 (inactive) | z-score [8, 24]: -0.0474
